POLI inh = qHTS for Inhibitors of Polymerase Iota | Pol iota fluorescent replication assay, 10 min | DNA polymerase iota (Homo sapiens), Q9UNA4 | hit rate 1% among 390,000 | Potency, µM (titrated, usually from 115 µM), inactives show at the top dose activity, negative = inhibition, actives largely listed as inhibitors; further: potency means the concentration at half of the fitted maximal effect
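Fluorescent replication assay read twice, at 0 min and 10 min after adding 50 nM (final) substrate. Enzyme (10 nM) and compounds were first incubated 15 min at room temperature; enzyme-free buffer wells were negative controls.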
PI5P4Ka inh = qHTS for Inhibitors of phosphatidylinositol 5-phosphate 4-kinase (PI5P4K) | Phosphatidylinositol 5-phosphate 4-kinase type-2 alpha (Homo sapiens), P48426 | hit rate 1.2% among 330,000 | max response, % | PI5P4Kalpha enzyme, ADP-Glo luminescence, 60 min; stronger effect = lower value; active means max response of -50% or lower; inconclusive means between -30% and -50%; inactive means -30% or higher; further: value at the top dose of about 77 µM; on the % scale 0 is the no-effect control and ±100 the full control effect
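Controls without substrate or without enzyme flank wells where PI5P4Kalpha converts substrate using 5 microM ATP (final). Incubation lasts 60 minutes at room temperature; ADP formed is read by ADP-Glo luminescence.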
Pol kappa inh = qHTS for Inhibitors of Polymerase Kappa; DNA polymerase kappa (Homo sapiens), Q9UBT6; purified Pol kappa, fluorescent DNA synthesis assay, 10 min; Potency, µM (doses to about 107 µM), for inactives: top-dose activity, negative = inhibition, actives largely listed as inhibitors; hit rate 0.53% among 400,000; further: potency means the concentration at half of the fitted maximal effect; on the % scale 0 is the no-effect control and ±100 the full control effect
Target sequence (Q9UBT6 whole entry, looked up): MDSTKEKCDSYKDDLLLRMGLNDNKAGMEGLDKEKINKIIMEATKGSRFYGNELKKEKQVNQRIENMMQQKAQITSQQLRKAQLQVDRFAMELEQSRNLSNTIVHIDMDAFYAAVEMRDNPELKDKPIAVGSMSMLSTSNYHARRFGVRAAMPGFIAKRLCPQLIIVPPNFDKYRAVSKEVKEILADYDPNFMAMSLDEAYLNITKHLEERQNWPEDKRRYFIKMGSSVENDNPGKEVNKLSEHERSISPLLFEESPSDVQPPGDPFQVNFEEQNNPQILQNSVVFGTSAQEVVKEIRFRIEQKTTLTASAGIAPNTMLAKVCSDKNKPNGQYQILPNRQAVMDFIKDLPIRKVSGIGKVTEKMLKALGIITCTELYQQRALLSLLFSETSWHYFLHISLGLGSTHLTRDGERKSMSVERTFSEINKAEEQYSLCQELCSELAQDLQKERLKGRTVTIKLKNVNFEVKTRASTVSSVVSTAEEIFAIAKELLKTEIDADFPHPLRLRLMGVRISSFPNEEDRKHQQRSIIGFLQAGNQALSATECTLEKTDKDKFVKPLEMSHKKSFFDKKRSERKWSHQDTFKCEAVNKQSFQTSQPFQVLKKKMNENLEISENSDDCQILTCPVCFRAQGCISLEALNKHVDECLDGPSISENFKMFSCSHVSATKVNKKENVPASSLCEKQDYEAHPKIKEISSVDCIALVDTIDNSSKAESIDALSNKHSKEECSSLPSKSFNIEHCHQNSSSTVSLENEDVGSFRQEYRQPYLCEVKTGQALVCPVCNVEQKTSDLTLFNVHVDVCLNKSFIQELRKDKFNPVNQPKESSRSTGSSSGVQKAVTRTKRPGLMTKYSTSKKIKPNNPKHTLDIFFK
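Kinetic fluorescence screen: compound preincubated 15 min RT with 10 nM enzyme; 50 nM substrate (final) initiates; reads at 0/10 min.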
PI4K2A inh = qHTS for small molecular inhibitors of PI4K2A; activity change, negative = inhibition, % at 76.9 µM; hit rate 0.13% among 420,000; purified PI4K2A, ADP-Glo luminescence, 1 h; stronger effect = lower value; Phosphatidylinositol 4-kinase type 2-alpha (Homo sapiens), Q9BTU6; in the data active means activity change below about -50%; inconclusive means mostly about -30% to -49%;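 further: -100% = wells without enzyme as full effect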
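PI4K2A activity was measured by ADP-Glo luminescence: enzyme (4 ug/mL stock) and phosphatidylinositol (1.2 mM stock) in Tris pH 7.5/MgCl2/EGTA/Triton X-100 buffer were reacted with ATP (300 microM stock) for one hour at ambient temperature.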
Pol beta inh = qHTS Assay for Inhibitors of DNA Polymerase Beta; Potency, µM (top dose mostly 114 µM), without a hit: top-dose activity change, negative = inhibition, usual class: inhibitors; Pol beta primer extension/strand displacement, fluorescence kinetic; AID 485314, 2010; hit rate 1.3% among 340,000; further: potency means the concentration at half of the fitted maximal effect; on the % scale 0 is the no-effect control and ±100 the full control effect
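Reaction started by 50 nM substrate onto compound-treated Pol beta (10 nM, 15 min preincubation, room temperature); plates read at 0 min and 10 min. Normalized concentration-effect data fitted by four-parameter Hill equation.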
Pol eta inh = qHTS for Inhibitors of Polymerase Eta; Potency, µM (titrated, usually from 114 µM), for the others: top-dose activity change, negative = inhibition, hits mostly inhibitors; recombinant Pol eta, fluorescent DNA replication assay; DNA polymerase eta (Homo sapiens), Q9Y253; hit rate 1.2% among 390,000; further: potency means the concentration at half of the fitted maximal effect; on the % scale 0 is the no-effect control and ±100 the full control effect
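Pol eta (10 nM) was preincubated with compounds for 15 min at room temperature, after which fluorescent replication substrate (50 nM final) was added to start the reaction. Fluorescence was read kinetically at 0 and 10 min.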
An asterisk follows results filed as active; ? = inconclusive; / = no result shown; [ ] = another dose, or the depositor's remark. Hits are enriched below; roughly 2.8% of the tested compounds scored in any of these assays. Unless noted, the call rests on the fitted dose curve; in most records, active means well fitted inhibition curve with a large enough effect; inconclusive means small, poorly fitted or top-dose-only effect, or another doubt; inactive means no such curve, though single readings can be large or run the other way.

SMILES | POLI inh | PI5P4Ka inh | Pol kappa inh | PI4K2A inh | Pol beta inh | Pol eta inh
CCCCSc1ccc2nc(-c3ccc(C#N)cc3)cn2c1 | 2% | -1 | -16% | 0 | 4% | -6%
Cc1ccc(S(=O)(=O)N[C@@H](CO)C(=O)N[C@@H](Cc2ccc(O)cc2)C(=O)O)cc1 | 13% | 7 | -15% | 5 | -3% | -19%
CCOc1cc(C2C(C#N)=C(N)SC(N)=C2C#N)ccc1OCCN1CCOCC1 | 49% | / | -14% | -9 | 8% | 0%
CCOc1ccc(NC(=O)Cn2sc3nc(C)cc(C)c3c2=O)cc1 | ? | -71* | -13% | -2 | 1% | -13%
O=C(CCCCCN1CCN(c2ccccc2-c2ccccc2)CC1)NC1CCCc2ccccc21 (stereo not drawn) | / | / | -17%[60.1 µM] | -4 | / | /
Cc1cc(C)c(Nc2n[nH]c(=S)s2)cc1C | / | -90* | / | 1 | / | 3%
Cc1nn(-c2ccccc2)c2sc(C(=O)NC3CCCC3)cc12 | / | / | / | -1 | / | /
CCSc1nnc(-c2ccco2)n1C | / | / | / | -6 | / | /
C#CCNC(=O)C1=C[C@@H](c2ccc3c(c2)OCO3)C[C@@H](OCCCCO)O1 | 50µM* | ? | -39% | -8 | / | ?
COC(=O)CSc1cccc2c1C(=O)CC2c1ccccc1 (stereo not drawn) | -28% | -13 | -22% | 3 | 15% | -13%
O=C(Cc1ccc(OCCCCc2ccccc2)cc1)NO | 21% | / | -25% | / | / | /
CCOC(=O)c1c(C)[nH]c(C)c1C(=O)COC(=O)c1ccc([N+](=O)[O-])s1 | 10µM* | -29 | 79µM* | -7 | / | 22µM*
COc1cc(C(=O)/C=C/Nc2ccc(NC(C)=O)cc2)cc(OC)c1OC | -10% | 6 | -13% | -4 | 71µM* | -21%
Nn1c(Nc2ccccc2)nc2sc3c(c2c1=O)CCC3 | -2% | -13 | -12% | 3 | 4% | -2%
O=C(NCCc1ccc(Cl)cc1)c1ccc(Cn2c(=O)c3cccn3c3cccnc32)cc1 | ? | / | -28% | -3 | 11µM* | ?
Cc1nc2cc(N3CCOCC3)c(NC(=O)C3CC3)cc2c(=O)n1Cc1ccccc1 | ? | -27 | ? | -11 | 40% | 20µM*
Cc1ccc(SCCC(=O)NC(C)C)cc1 | 18% | / | -5% | -3 | 0% | -18%
Cc1cc(-c2ccc(N=Nc3ccc4c(S(=O)(=O)O)cc(S(=O)(=O)O)c(N)c4c3O)c(C)c2)ccc1N=Nc1ccc2c(S(=O)(=O)O)cc(S(=O)(=O)O)c(N)c2c1O | / | / | 1.3µM* | / | / | /
CC(C)c1ccc(S(=O)(=O)/N=C2/C=C(Sc3ncn[nH]3)C(=O)c3ccccc32)cc1 | 3.5µM* | -79* | 79µM* | -55* | 22µM* | 13µM*
O=C(O)c1ccc(Nc2nc(-c3ccc([N+](=O)[O-])cc3)nc3ccccc23)cc1 | ? | 0 | -12% | -1 | 56µM* | ?
N=C(N)c1ccc(N=Nc2c(O)ccc3c2[nH]c2ccccc23)cc1 | -10% | -71* | 79µM* | -9 | / | 40µM*
CC(=O)c1ccc(OCC(O)CN2CCN(CCN3C(=O)c4cccc5cccc(c45)C3=O)CC2)cc1 (stereo not drawn) | ? | -7 | -35% | 5 | 14µM* | ?
Cc1cccc(C)c1NC(=O)C(c1ccnc2ccccc12)n1c(=O)c(-c2ccco2)nc2ccccc21 (stereo not drawn) | / | -72* | / | -7 | / | /
CCC1CN(C(=O)N2CCC(C(=O)NCCC3=CCCCC3)CC2)c2cc(C)ccc2O1 (stereo not drawn) | 12% | / | 4% | 2 | 0% | -3%
COc1ccccc1CN(Cc1c(Cl)cccc1Cl)S(=O)(=O)c1ccc(Br)cc1 | 12% | / | -1%[60.1 µM] | -6 | 86% | 5%
SMILES | POLI inh | PI5P4Ka inh | Pol kappa inh | PI4K2A inh | Pol beta inh | Pol eta inh
CC(C)CNC1=CC(=O)CC(c2ccco2)C1 (stereo not drawn) | 28µM* | -22 | ? | 2 | 28µM* | ?
O=[N+]([O-])c1ccc2nc(CO)[nH]c2c1 | 1% | / | -9% | / | / | /
O=C(CCCc1nc2ccccc2s1)NCc1ccc(F)cc1 | 162% | 1 | -12% | 0 | 25% | -5%
CCc1ccc(C(=O)Cn2ncc(Cl)c(Cl)c2=O)cc1 | ? | ? | -17% | -12 | 50µM* | ?
COc1ccc(Cn2c(=O)c3cccnc3n(CC(=O)Nc3ccc(C)c(F)c3)c2=O)cc1 | -17% | / | 4% | -9 | 5% | -6%
CCN(CC)C(=O)N1CCN(/[N+]([O-])=N/Oc2ccc([N+](=O)[O-])cc2[N+](=O)[O-])CC1 | ? | / | 0% | / | / | /
C/C(=N\NC(=O)c1cc2ccccc2cc1O)c1ccccn1 | -23% | -54* | -1% | 0 | 21% | -12%
CCOC(=O)C1=C(C)N(CCCC(=O)O)C(=O)NC1c1ccc([N+](=O)[O-])cc1 (stereo not drawn) | 28% | -86* | 18% | -2 | 6% | -6%
Cc1ccc(-c2csc(/C(C#N)=C(\O)CN3CCN(C(=O)c4ccco4)CC3)n2)cc1 | ? | ? | -17% | -13 | -1% | 22µM*
O=[N+]([O-])c1ccc(OCCCN2CCC(C(O)(c3ccccc3)c3ccccc3)CC2)c(Cl)c1 | / | / | / | -2 | / | /
COCCN=C1S/C(=C\c2cc(C)n(-c3ccc(F)cc3F)c2C)C(=O)N1C | / | / | / | -2 | / | /
Cc1ccc2cc(C)c3nnc(SCC(=O)NCc4ccco4)n3c2c1 | ? | / | ? | -6 | 45µM* | -19%
O=C(COc1ncnc2ccccc12)NCc1ccc2c(c1)OCO2 | 7% | 6 | -17% | 1 | 15% | 7%
Cc1cccc(N2N=C(C(=O)O)CCC2=O)c1 | -1% | 5 | -23% | -2 | 2% | 5%
Cc1cc2ccccc2c[n+]1C1CCCCC1 | 16% | / | 6% | / | / | /
COCc1cc(C)nc(N/N=C/c2ccc(-c3ccc(C(=O)O)c(Cl)c3)o2)c1C#N | / | / | / | / | 22µM* | /
COc1cc(/C=C2\SC(=S)N(Nc3ccccc3)C2=O)ccc1O | 50µM* | ? | -31% | -14 | 11µM* | ?
CCN(c1ccccc1)S(=O)(=O)c1ccc2[nH]cc(C(=O)NCc3ccc(C)cc3)c(=O)c2c1 | 89µM* | / | -8%[60.1 µM] | -9 | ? | ?
COc1cccc(NC(=O)Cn2nc(C)c3c(C)n(-c4ccccc4)nc3c2=O)c1 | 89µM* | / | -13%[60.1 µM] | -4 | 7% | -5%
